The source of these data is PubChem BioAssay.

For part of these data: Entries with a potency or affinity are not part of this list. Active and inactive are the calls of the source.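 Rule for the calls, unless noted: active = dose curve with midpoint inside tested range, moderate steepness, plateau gap beyond fit error, low compound glow and bead-link interference; inactive = the rest.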

Experiment [1] concerns the target Cell division control protein 42 homolog (Homo sapiens) (UniProt P60953). Put plainly: inhibition of fluorescent GTP binding to constitutively active Cdc42 – biochemical, multiplex bead flow cytometry, Bodipy-FL-GTP, dose response (AID 1333;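 active = fitted half-maximal concentration within the tested dose range, moderate curve steepness, a statistically real signal drop, and little compound fluorescence or tag-binding interference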). On the technique in general: Flow cytometry measures light scatter and fluorescence of single cells or particles in a stream.

Experiment [2] shares this target. Briefly: inhibition of fluorescent GTP binding to wildtype Cdc42 – biochemical, multiplex bead flow cytometry, Bodipy-FL-GTP, dose response (AID 1334;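 active = fitted half-maximal concentration within the tested range, moderate curve steepness, significant signal drop, and little compound fluorescence or bead-linkage interference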). As to conditions: bead-based flow cytometry, Bodipy-FL-GTP binding to GST-Cdc42; at 100 µM (top of the series) unless noted.
The target of experiment [3] is GTPase HRas (Homo sapiens) (UniProt P01112). Put plainly: Ras wt fluorescent GTP loading blockade – biochemical, wildtype, multiplex bead flow cytometry, dose response (AID 1335;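 active = fitted half-maximal concentration within 10 nM to 100 µM, steepness 0.5 to 2, significant signal drop, low assay interference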). As to conditions: bead-based flow cytometry, Bodipy-GTP binding to GST-Ras; at 100 µM (top of the series) unless noted.
Chain of GTPase HRas (Homo sapiens) (P01112 whole entry, looked up): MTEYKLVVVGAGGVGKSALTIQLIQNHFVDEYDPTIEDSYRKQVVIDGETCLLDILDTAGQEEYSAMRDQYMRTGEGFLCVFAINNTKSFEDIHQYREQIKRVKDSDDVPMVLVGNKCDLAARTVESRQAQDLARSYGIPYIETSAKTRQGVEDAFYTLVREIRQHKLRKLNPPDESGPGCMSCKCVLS
For experiment [4], the system named is Ras-related protein Rab-7a (dog), GTP binding. Put plainly: blockers of fluorescent GTP binding to Rab7 – biochemical, wildtype, multiplex bead flow cytometry, dose response (AID 1336; call rule not given here).
The target of experiment [5] is Ras-related C3 botulinum toxin substrate 1 (Homo sapiens) (UniProt P63000). Put plainly: inhibition of wildtype Rac1 nucleotide loading – biochemical, multiplex bead flow cytometry, dose response (AID 1340). The note with it: GST-Rac1 beads, Bodipy-FL-GTP binding; at 100 µM (top of the series) unless noted.
In experiment [6] the target is GTPase HRas (Homo sapiens) (UniProt P01112). Put plainly: blockade of GTP loading onto mutant Ras – biochemical, activated mutant, multiplex bead flow cytometry, dose response (AID 1341;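 active = dose-response curve with midpoint inside the tested range, moderate steepness, significant amplitude and little compound fluorescence or bead-attachment interference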;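 note: GST-tagged constitutively activated Ras mutant immobilized on beads and multiplexed with other GTPases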).

Chain of Cell division control protein 42 homolog (Homo sapiens) (P60953 whole entry, looked up): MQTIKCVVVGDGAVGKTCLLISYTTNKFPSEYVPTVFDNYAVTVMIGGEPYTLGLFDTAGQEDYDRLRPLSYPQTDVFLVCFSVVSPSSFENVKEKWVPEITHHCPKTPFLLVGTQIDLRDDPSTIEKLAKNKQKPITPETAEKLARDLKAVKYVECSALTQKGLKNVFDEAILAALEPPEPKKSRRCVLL

Consider `O=C(O)c1ccc(CSCc2ccccc2)o1`, for which the compound was called inactive in experiment [1], in experiment [4] and in experiment [6]. Further, the fluorescence, percent of control (lower = inhibition) in experiment [2] worked out at 62.4%. For the same compound, the GTP binding, percent of control in experiment [3] turned out to be 91.5%. In experiment [5], this compound returned a GTP binding signal, raw median fluorescence (lower = inhibition) (MCF (arbitrary fluorescence units)) of 41.9.

Turning to `COc1ccc(NC(=S)N(CCN(C)C)C(C)c2ccco2)cc1Cl` (stereo not given), the result in experiment [1], in experiment [4] and in experiment [6] was inactive. Moreover, in experiment [2], the fluorescence, percent of control (lower = inhibition) came to 49.2%. This compound had a GTP binding, percent of control in experiment [3] of 60.4%. Further, the GTP binding signal, raw median fluorescence (lower = inhibition) (MCF (arbitrary fluorescence units)) in experiment [5] is 210.

Turning to `COC(=O)COc1ccc(/C=N/NC(=O)c2ccc(N(Cc3ccccc3)S(C)(=O)=O)cc2)cc1`, the call in experiment [1], in experiment [4] and in experiment [6] was inactive. In experiment [2], the fluorescence, percent of control (lower = inhibition) came out at 39.7%. This compound displayed a GTP binding, percent of control in experiment [3] of 55.5%. In experiment [5], this compound had a GTP binding signal, raw median fluorescence (lower = inhibition) (MCF (arbitrary fluorescence units)) of 124.

Turning to `O=c1c2ccccc2nc2c3ccccc3c(NCCO)nn12`, the compound was classed as inactive in experiment [1], in experiment [4] and in experiment [6]. For the same compound, the fluorescence, percent of control (lower = inhibition) in experiment [2] was 27.1%. The same compound showed a GTP binding, percent of control in experiment [3] of 65%. This compound registered a GTP binding signal, raw median fluorescence (lower = inhibition) (MCF (arbitrary fluorescence units)) in experiment [5] of 165.

As to `CCOc1ccc(-n2c(-c3ccco3)n[nH]c2=S)cc1`, the compound was classed as inactive in experiment [1], in experiment [4] and in experiment [6]. Besides, the fluorescence, percent of control (lower = inhibition) in experiment [2] stood at 56.1%. The GTP binding, percent of control in experiment [3] amounted to 112%. This compound also registered a GTP binding signal, raw median fluorescence (lower = inhibition) (MCF (arbitrary fluorescence units)) in experiment [5] of 107.

Turning to `Cc1cc(=O)[nH]c2c(N=Nc3ccc(O)cc3)c(N)nn12`, the compound was called inactive in experiment [1], in experiment [4] and in experiment [6]. Moreover, the fluorescence, percent of control (lower = inhibition) in experiment [2] stood at 31.3%. In experiment [3], the GTP binding, percent of control turned out to be 69.7%. For the same compound, in experiment [5], the GTP binding signal, raw median fluorescence (lower = inhibition) (MCF (arbitrary fluorescence units)) was determined as 161.

As for `CCOc1cccc(Nc2cc3n(c(=O)n2)CCc2cc(OC)c(OC)cc2-3)c1`, the result in experiment [1], in experiment [4] and in experiment [6] was inactive. In addition, in experiment [2], the fluorescence, percent of control (lower = inhibition) is 32%. Moreover, the GTP binding, percent of control in experiment [3] turned out to be 71.9%. This compound gave a GTP binding signal, raw median fluorescence (lower = inhibition) (MCF (arbitrary fluorescence units)) in experiment [5] of 186.

`COc1ccccc1OCCn1cc(C(=O)O)c2c(C)cccc21`: the outcome in experiment [1], in experiment [4] and in experiment [6] was inactive. In addition, the fluorescence, percent of control (lower = inhibition) in experiment [2] came to 56.8%. Also, the GTP binding, percent of control in experiment [3] came to 202%. For the same compound, the GTP binding signal, raw median fluorescence (lower = inhibition) (MCF (arbitrary fluorescence units)) in experiment [5] worked out at 55.3.

Take `Nc1[nH]n2c(=O)c3c(nc2c1N=Nc1ccc(Cl)cc1)CCCC3`: the compound was classed as inactive in experiment [1], in experiment [4] and in experiment [6]. Also, in experiment [2], the fluorescence, percent of control (lower = inhibition) was 61.6%. Further, the GTP binding, percent of control in experiment [3] is 49.2%. In experiment [5], this compound displayed a GTP binding signal, raw median fluorescence (lower = inhibition) (MCF (arbitrary fluorescence units)) of 188.

`C=C(C)COc1ccc(-c2n[nH]c(C)c2-c2ccc(Br)cc2)c(O)c1`: the outcome in experiment [1], in experiment [4] and in experiment [6] was inactive. Moreover, the fluorescence, percent of control (lower = inhibition) in experiment [2] was 32.9%. Further, the GTP binding, percent of control in experiment [3] stood at 78.5%. In experiment [5], this compound came in with a GTP binding signal, raw median fluorescence (lower = inhibition) (MCF (arbitrary fluorescence units)) of 265.

Regarding `O=S(=O)(Cc1ccc(Cl)cc1)c1ccccc1-c1nnc(-c2ccccc2)o1`, the call in experiment [1], in experiment [4] and in experiment [6] was inactive. Also, the fluorescence, percent of control (lower = inhibition) in experiment [2] came out at 104%. In experiment [3], this compound had a GTP binding, percent of control of 196%. This compound showed a GTP binding signal, raw median fluorescence (lower = inhibition) (MCF (arbitrary fluorescence units)) in experiment [5] of 207.

In the case of `CCOc1ccc2nc(SCc3ccc(CC(=O)O)cc3)c(C#N)cc2c1`, the call in experiment [1], in experiment [4] and in experiment [6] was inactive. Further, the fluorescence, percent of control (lower = inhibition) in experiment [2] came to 28.4%. Besides, in experiment [3], the GTP binding, percent of control is 73.2%. The same compound displayed a GTP binding signal, raw median fluorescence (lower = inhibition) (MCF (arbitrary fluorescence units)) in experiment [5] of 201.

As to `O=C(NC1CC2CCCC(C1)N2C(=O)Nc1ccc(Cl)c(C(F)(F)F)c1)C1CC1` (stereo not given), the result in experiment [1], in experiment [4] and in experiment [6] was inactive. In addition, in experiment [2], the fluorescence, percent of control (lower = inhibition) is 94.3%. In experiment [3], this compound came in with a GTP binding, percent of control of 162%. The GTP binding signal, raw median fluorescence (lower = inhibition) (MCF (arbitrary fluorescence units)) in experiment [5] was found to be 185.

`CCN(c1ccc(N=Cc2c(O)n(Cc3ccc(OC)cc3)c(=O)c3ccccc23)cc1)C(C)C`: the result in experiment [1], in experiment [4] and in experiment [6] was inactive. Further, the fluorescence, percent of control (lower = inhibition) in experiment [2] is 154%. In addition, the GTP binding, percent of control in experiment [3] amounted to 196%. Further, in experiment [5], the GTP binding signal, raw median fluorescence (lower = inhibition) (MCF (arbitrary fluorescence units)) was 452.

Regarding `O=c1[nH]cnc2c1C(c1ccccc1[N+](=O)[O-])c1c(nc[nH]c1=O)O2`, the compound was classed as inactive in experiment [1], in experiment [4] and in experiment [6]. In addition, the fluorescence, percent of control (lower = inhibition) in experiment [2] is 38.6%. The same compound yielded a GTP binding, percent of control in experiment [3] of 50%. This compound also returned a GTP binding signal, raw median fluorescence (lower = inhibition) (MCF (arbitrary fluorescence units)) in experiment [5] of 113.
